An excerpt weighted towards active compounds, which were near 8.9% of everything screened.
SW480 rerep = A quantitative high throughput screen for small molecules that induce DNA re-replication in SW480 colon adenocarcinoma cells. SW480 DNA re-replication, Hoechst DNA content imaging, 48 h. Potency, µM (titrated, usually from 46.1 µM), for the others: top-dose re-replication activation, usual class: activators. hit rate 1.8% among 340,000; note: potency is the fitted concentration of half-maximal effect; % of control where 0% means no effect; nearly all actives have a fitted effect of over 55% in size
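Readout is total intensity of Hoechst-stained nuclei, excited at 405 nm and collected at 500-530 nm. Compound treatment lasted 48 hr at 37 C in 5% CO2 before staining.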
DRD3 antagonist = qHTS of D3 Dopamine Receptor Antagonist: qHTS. D(3) dopamine receptor (Homo sapiens), P35462. D3R cells, DiscoveRx beta-arrestin luminescence, antagonist mode; stronger effect = lower value. max response, negative = inhibition, %. hit rate 2.5% among 360,000. AID 652054, 2013; in the data active = max response below about -50%; inconclusive = no clear call, values can overlap the other calls; note: % is set by controls: 0 for no effect and ±100 for the full control effect
Target sequence (P35462 whole entry, looked up): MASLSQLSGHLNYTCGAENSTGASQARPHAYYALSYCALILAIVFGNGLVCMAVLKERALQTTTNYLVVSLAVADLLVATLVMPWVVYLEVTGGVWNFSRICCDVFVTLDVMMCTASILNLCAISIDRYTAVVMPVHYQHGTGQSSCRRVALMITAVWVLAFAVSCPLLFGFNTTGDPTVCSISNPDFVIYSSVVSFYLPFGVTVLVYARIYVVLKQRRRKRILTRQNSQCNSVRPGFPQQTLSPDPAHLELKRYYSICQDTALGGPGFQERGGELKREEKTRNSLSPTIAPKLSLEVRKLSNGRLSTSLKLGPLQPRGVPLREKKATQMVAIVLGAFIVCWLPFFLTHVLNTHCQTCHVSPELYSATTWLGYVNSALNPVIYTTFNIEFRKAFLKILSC
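Cells plated overnight at 1500 cells/well, then exposed to library compounds with dopamine controls for 90 minutes at 37 degrees C. DiscoveRx reagent added for 30–60 minutes at room temperature; luminescence read, quantitative HTS format.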
KB-V1 MDR tox = qHTS assay for MDR1-selective chemotherapeutics: Primary screen using the drug-selected MDR subline cells KB-V1. KB-V1 MDR cells viability, CellTiter-Glo, 72 h. Potency, µM (doses to about 46.1 µM), most hits filed as cytotoxic. hit rate 3.4% among 400,000. AID 1347076, 2019; note: potency is the fitted concentration of half-maximal effect; % is set by controls: 0 for no effect and ±100 for the full control effect; nearly all actives have a fitted effect of over 60% in size
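KB-V1 MDR subline cells in DMEM (phenol-red free, 10% FBS) exposed to compounds in qHTS concentration series for 72 h at 37 degrees C. Viability read by CellTiter-Glo luminescence; concentration-effect curves fitted after normalization and correction.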
DRD3 agonist = qHTS of D3 Dopamine Receptor Agonist: qHTS; D(3) dopamine receptor (Homo sapiens), P35462; D3R DiscoveRx beta-arrestin cells, luminescence, 90 min; max activation, %; hit rate 0.58% among 410,000; AID 652048, 2013; in the data active = max activation above about 30%; note: 0% is about no effect
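Agonist mode: compounds and dopamine controls were applied to plated cells for 90 min at 37 degrees C after an overnight attachment at 1500 cells/well. Luminescent read-out followed 30 - 60 minutes at room temperature with DiscoveRx detection reagent.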
KB-3-1 tox = qHTS assay for MDR1-selective chemotherapeutics: Primary screen using the parental adenocarcinoma cell KB-3-1. Potency, µM (doses to about 46.1 µM), hits mostly cytotoxic. KB-3-1 viability, CellTiter-Glo ATP luminescence, 72 h. hit rate 1.4% among 400,000. AID 1347075, 2019; note: potency is the fitted concentration of half-maximal effect; % is set by controls: 0 for no effect and ±100 for the full control effect; nearly all actives have a fitted effect of over 60% in size
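72 h, 37 °C compound treatment of KB-3-1 parental cells; CellTiter-Glo added, 10 min, luminescence read. Data corrected against DMSO-only plates and normalized before curve fitting.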
MCF10A rerep = A quantitative high throughput screen for small molecules that induce DNA re-replication in MCF 10a normal breast cells; MCF 10A DNA re-replication, Hoechst nuclear intensity, 48 h; Potency, µM (titrated, usually from 46.1 µM), for the others: at the top dose activity, positive = re-replication, usual class: activators; hit rate 2.9% among 350,000; AID 624296, 2012; note: potency is the fitted concentration of half-maximal effect; % of control where 0% means no effect; nearly all actives have a fitted effect of over 50% in size
* marks the source's active call; other numbers are inactive results; i = inactive; ? = inconclusive; . = no result given; [ ] = another dose, or the depositor's remark. Unless noted, calls come from the whole dose curve; as a rule, active = well fitted curve in the direction sought with a large enough effect; inconclusive = small, poorly fitted or top-dose-only effect, or another doubt; inactive = no such curve, though single readings can be large; an effect the other way counts as inactive or inconclusive.

SMILES	SW480 rerep	DRD3 antagonist	KB-V1 MDR tox	DRD3 agonist	KB-3-1 tox	MCF10A rerep
COC(=O)CCC(=O)NC(=S)Nc1ccc(S(=O)(=O)Nc2cc(OC)nc(OC)n2)cc1	2.59µM*	7.4	i	1.0	i	-4.1%
N#CCCn1cc(/C=N/O)c(-c2ccccc2)n1	0.6%	-5.2	i	-22.6	i	2.3%
Cc1ccc(NC(=O)C2(c3ccccc3)CC2(Cl)Cl)cc1C (configuration not stated)	4.3%	?	i	4.0	i	20.6µM*
Cc1cccc2c(=O)cc(CSc3ccccc3NC(=O)c3cccc(F)c3)[nH]c12	.	.	i	-10.6	i	.
CCn1nc(C)cc1C(=O)n1nc(C)c(Sc2ncccn2)c1C	-3.6%[9.22 µM]	12.1	i	-0.2	i	1.7%
O=C(Nc1cccc(Cl)c1)c1ccc2c(c1)OCCO2	-15.7%	-22.5	i	-5.4	i	-22.3%
O=C(c1ccc(COc2ccccc2Cl)o1)N1CCN(Cc2ccc3c(c2)OCO3)CC1	-0.8%	-9.5	i	-24.2	i	?
CC[C@@H](C)CCCCC(=O)N[C@@H](CCNCS(=O)(=O)O)C(=O)N[C@H](C(=O)N[C@@H](CCNCS(=O)(=O)O)C(=O)N[C@H]1CCNC(=O)[C@H]([C@@H](C)O)NC(=O)[C@H](CCNCS(=O)(=O)O)NC(=O)[C@H](CCNCS(=O)(=O)O)NC(=O)[C@H](CC(C)C)NC(=O)[C@@H](CC(C)C)NC(=O)[C@H](CCNCS(=O)(=O)O)NC1=O)[C@@H](C)O	.	.	.	5.8	.	.
CC(O)CNCCCOc1ccc(Cl)cc1C(C)(C)C (configuration not stated)	-17.2%	-52.7*	20.6µM*	-14.2	?	10.8%
CCOc1ccc(OCC(=O)Nc2ccc(S(=O)(=O)Nc3cc(C)nc(C)n3)cc2)cc1	-0.2%[9.22 µM]	-11.6	i	3.0	i	1.1%
COc1ccccc1Cn1c(CNS(=O)(=O)c2cccc([N+](=O)[O-])c2)nc2cccnc21	.	.	.	-0.5	.	.
COCCCNC(=O)c1ccc2c(c1)N=C(C)c1c(C)ccc(C)c1S2	.	.	0.0517µM*	-10.9	0.0164µM*	.
COc1ccc(/C=C/CN2CCC(C(=O)NC(c3ccc(F)cc3)c3ccc4ccccc4n3)CC2)cc1 (configuration not stated)	.	-75.6*	?	-12.6	?	.
COc1ccc(/C=C/C(=O)NCc2cnn(C)c2C)cc1COc1ccc(Br)cc1	-2.0%	?	14.6µM*	-25.4	i	?
COc1cccc(C(=O)COc2cccc(NC(=O)c3cccc([N+](=O)[O-])c3)c2)c1	9.9%	-51.1*	?	13.8	?	?
CCOC(=O)Nc1ccc(S(=O)(=O)N2CCC(C)CC2)cc1	-4.6%	-6.9	20.6µM*	-5.1	i	?
COc1cccc(NC(=O)CN(C)C(=O)c2cc(-c3cccc(Br)c3)nc3ccccc23)c1	?	25.9	?	4.9	?	13µM*
CCOc1ccc(S(=O)(=O)Nc2ccc(Cl)cn2)c(C)c1C	-6.9%	21.8	23.1µM*	9.5	?	-0.7%
COC(=O)c1ccccc1NC(=O)N1CCC(N2CCN(Cc3ccc(F)cc3)C(=O)C2=O)CC1	.	.	i	7.9	i	.
O=C(NCC1CCCCC1)C1CCN(C(=O)NC2CCCCC2)CC1	2.1%	19.9	16.4µM*	-3.4	i	1.5%
Cc1ccc(C(=O)O)cc1-c1ccc(/C=C2/NC(=O)N(c3ccccc3)C2=O)o1	?	-5.5	i	2.9	i	13µM*
COc1ccc(C(NC(=O)C2CCN(CCOc3ccc(Cl)cc3Cl)CC2)c2cccs2)cc1 (configuration not stated)	.	255.2	?	61.2*	?	.
COC(=O)c1ccccc1OCCOCCOc1cccc2ccc(C)nc12	-7.0%	5.6	?	-0.1	i	-4.0%
O=[N+]([O-])c1cc(-c2ccccc2)cc([N+](=O)[O-])c1O	1.6%	-14.7	20.6µM*	5.9	16.4µM*	?
COc1ccc(C2C(=O)N(C3CCCCC3)CC(=O)N2C2CCCCC2)cc1 (configuration not stated)	2.9%	18.5	i	-5.4	i	19.8%
SMILES	SW480 rerep	DRD3 antagonist	KB-V1 MDR tox	DRD3 agonist	KB-3-1 tox	MCF10A rerep
Nc1c(-c2nc(-c3ccncc3)no2)nnn1CC(=O)Nc1ccccc1	.	.	.	0.6	.	.
CCCCCCCC#Cc1ccccc1/C=N/S(=O)c1ccc(C)cc1 (configuration not stated)	4.4%	0.0	i	-13.1	i	25.0%
COc1ccccc1C(=O)Nc1ccc2nc(SCC(=O)N3CCCC3)sc2c1	.	.	.	6.3	.	.
FC(F)(F)c1cccc(N2CCN(c3ncnc4c3nc3n4CCCC3)CC2)c1	.	.	.	-4.6	.	.
CCOC(=O)c1cnc(Nc2nc3ccccc3o2)nc1CSc1nnc(C)s1	0.651µM*	-1.8	?	1.1	i	?
CS(=O)(=O)N1CCN(c2ccc(C(=O)NC34CC5CC(CC(C5)C3)C4)cc2[N+](=O)[O-])CC1	-3.6%	-19.1	i	-2.5	i	-1.2%
Cc1ccccc1NC(=O)CN1C(=O)S/C(=C\c2ccc(-c3cc(C(=O)O)ccc3C)o2)C1=O	8.6%	?	?	-16.9	i	?
COc1ccc(CN(C(=O)c2nsc(Cl)c2Cl)C(C(=O)NC2CCCCC2)c2ccc(OC)cc2)cc1 (configuration not stated)	2.1%	?	20.6µM*	-18.2	i	2.0%
CCN(CC)S(=O)(=O)c1ccc(NC(=O)c2ccc(OCC3CCCO3)cc2)cc1 (configuration not stated)	-18.1%	4.8	14.6µM*	-13.1	i	?
O=C(O)CCn1cc(C2CC(c3ccccc3)=NN2c2ccccc2)c(-c2ccccc2)n1 (configuration not stated)	23.1µM*	?	i	4.0	i	11.6µM*
Cc1cc(-c2nnc(SCC(=O)Nc3nc(-c4ccccc4)cs3)o2)no1	25.2%	13.6	?	-2.2	i	-0.1%
Cn1c(-c2ccc(F)c(F)c2)cc2onc(-c3ccccc3)c2c1=O	-9.5%	19.9	i	35.3*	i	?

Screens deposited in PubChem by National Center for Advancing Translational Sciences (NCATS).
